Consider 40 compounds from PubChem BioAssay (Tox21).

The structures appear in SMILES notation. Inconclusive results are not listed. Where a call stands in place of a potency, no number is given. The source made the active and inactive calls. Calls come from the whole dose curve.
Potency is the fitted concentration of half-maximal effect.

The target of this experiment is Peroxisome proliferator-activated receptor gamma (Homo sapiens) (UniProt P37231). The experiment is described as follows: qHTS assay to identify small molecule antagonists of the peroxisome proliferator-activated receptor gamma (PPARg) signaling pathway (AID 743191). Note: nearly all actives have a fitted effect of over 30% in size. Particulars: HEK293H PPARg-UAS-bla, beta-lactamase ratio, antagonist, 17 h; series mostly up to 62.6 µM. From the text: U.S. Tox21 Program National Center for Advancing Translational Sciences [NCATS] NIH Chemical Genomics Center [NCGC] U.S. Environmental Protection Agency [EPA] National Institutes of Environmental Health Sciences [NIEHS] National Toxicology Program [NTP] U.S. Food and Drug Administration [FDA] Tox21 Assay Overview: The peroxisome proliferator-activated receptors (PPARs) are lipid-activated transcription factors of the nuclear receptor superfamily with three distinct subtypes namely PPAR alpha, PPAR delta (also called PPAR beta) and PPAR gamma (PPARg). All these subtypes heterodimerize with Retinoid X receptor (RXR) and these heterodimers regulate transcription of various genes. PPAR-gamma receptor (glitazone receptor) is involved in the regulation of glucose and lipid metabolism. To identify the compounds that inhibit PPAR-gamma signaling, GeneBLAzer PPAR gamma UAS-bla HEK293H cell line (Invitrogen, Carlsbad, CA, USA) containing a beta-lactamase reporter gene under control of an Upstream Activator Sequence (UAS) was used to screen the Tox21 compound library.
Chain of Peroxisome proliferator-activated receptor gamma (Homo sapiens) (P37231 whole entry, looked up): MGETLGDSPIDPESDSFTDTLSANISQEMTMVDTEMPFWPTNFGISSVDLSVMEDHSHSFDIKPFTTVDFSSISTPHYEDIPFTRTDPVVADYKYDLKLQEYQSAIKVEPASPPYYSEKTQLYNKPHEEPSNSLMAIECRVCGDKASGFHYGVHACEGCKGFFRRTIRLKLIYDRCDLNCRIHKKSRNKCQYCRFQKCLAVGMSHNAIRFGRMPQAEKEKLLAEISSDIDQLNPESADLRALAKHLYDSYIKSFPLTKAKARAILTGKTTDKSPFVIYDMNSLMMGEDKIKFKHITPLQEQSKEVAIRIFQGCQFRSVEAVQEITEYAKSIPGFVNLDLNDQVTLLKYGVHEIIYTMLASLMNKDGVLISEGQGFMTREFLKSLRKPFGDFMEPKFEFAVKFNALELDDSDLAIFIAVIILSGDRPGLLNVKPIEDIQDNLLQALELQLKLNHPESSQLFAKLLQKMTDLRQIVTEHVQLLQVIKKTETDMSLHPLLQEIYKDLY
Tox21 Assay Protocol Summary: PPARg-bla cells were dispensed at 3000 cells/6uL/well in 1536-well black wall/clear bottom plates using a Multidrop Combi (Thermo Fisher Scientific, Waltham, MA) dispenser. After the assay plates were incubated at 37C and 5% CO2 for 5 h, 23 nL of compounds dissolved in DMSO, positive controls or DMSO only was transferred to the assay plate by a Pintool station (Kalypsys, San Diego, CA). The assay plates were incubated at 37C for 17 h. After 1 uL of LiveBLAzerTM B/G FRET substrate was added using a Bioraptr Flying Reagent Dispenser (FRD) workstation (Beckman Coulter, Indianapolis, IN, USA), the plates were incubated at room temperature for 1 h, and fluorescence intensity was measured by an Envision plate reader (PerkinElmer, Shelton, CT).
For orientation: Quantitative high-throughput screening tests each substance at several concentrations.
Turning to `NCCCN1CCOCC1`, the Potency result was “inactive”.

For `CC(C)(CO)[N+](=O)[O-]`, the Potency entry was “inactive”.

Regarding `NC(N)=NCCC[C@H](N)C(=O)O`, the ratio activity, negative = inhibition was 0.163% [at 5.95 µM] (inactive).

For the compound `COc1cc2nc(N(C)CCCNC(=O)C3CCCO3)nc(N)c2cc1OC` (stereo not given), the Potency entry is “inactive”.

`Nc1ccc([N+](=O)[O-])c(C(F)(F)F)c1`: the Potency result is “inactive”.

With `CCn1cc(C(=O)O)c(=O)c2cnc(N3CCNCC3)nc21`, the Potency result was “inactive”.

Consider `Clc1ccc2c(c1)CCc1cccnc1C2=C1CCNCC1`, for which the Potency result was “inactive”.

Turning to `CCCCC1=NC2(CCCC2)C(=O)N1Cc1ccc(-c2ccccc2-c2nn[nH]n2)cc1`, the Potency entry was “inactive”.

Consider `CCOc1ccc(N=Nc2ccc(/C=C/c3ccc(N=Nc4ccc(OCC)cc4)cc3S(=O)(=O)O)c(S(=O)(=O)O)c2)cc1`, for which the Potency result was “inactive”.

`CCOC(=O)C(=O)CCc1ccccc1`: the Potency entry was “inactive”.

`C/C(=C(\CCOP(=O)(O)O)SC(=O)c1ccccc1)N(C=O)Cc1cnc(C)nc1N`: the ratio activity, negative = inhibition is 3.86% [at 5.95 µM] (inactive).

With `CCCCCCCCCCCCCCOS(=O)(=O)O`, the Potency entry is “inactive”.

With `C/C=C/C(=O)CC`, the ratio activity, negative = inhibition was 6.72% [at 13.2 µM] (inactive).

Turning to `CN1CCC(=C2c3ccccc3Sc3ccccc32)CC1`, the Potency result was “inactive”.

Regarding `CCO[Si](CCCCl)(OCC)OCC`, the Potency entry is “inactive”.

As to `CN(C)CCN(Cc1ccccc1)c1ccccn1`, the Potency entry was “inactive”.

Turning to `CCOC(=O)Cc1cccc2ccccc12`, the Potency entry was “inactive”.

On to `CC(C)(C)Cl`, for which the Potency entry was “inactive”.

Consider `CN1C[C@H]2c3ccccc3Oc3ccc(Cl)cc3[C@@H]2C1`, for which the Potency entry was “inactive”.

Turning to `OC[C@H]1O[C@@H](OCCc2ccc(O)cc2)[C@H](O)[C@@H](O)[C@@H]1O`, the Potency entry was “inactive”.

In the case of `COc1ccc(C(=O)N2CCN(CC(=O)N3CCOCC3)CC2)cc1`, the Potency entry is “inactive”.

Turning to `CNC(=O)CN(CCN(CCN(CC(=O)[O-])CC(=O)NC)CC(=O)[O-])CC(=O)[O-].O.[Gd+3]`, the Potency entry was “inactive”.

As for `CCCCNc1ccc(C(=O)OCCOCCOCCOCCOCCOCCOCCOCCOCCOC)cc1`, the Potency result is “inactive”.

Regarding `CCCCCCCCCCCCN1CCCCCC1=O`, the Potency entry was “inactive”.

`COc1ccc(C(=O)Nc2nc3ccccc3c(NCc3ccccc3)c2C#N)cc1`: the Potency was 1.74 µM (active).

On to `ClCCOCCOCCCl`, for which the Potency result is “inactive”.

With `O=C(O)CNCC(=O)O`, the ratio activity, negative = inhibition was 11.9% [at 5.95 µM] (inactive).

As to `COc1ccc2cccc(CCNC(C)=O)c2c1`, the Potency entry is “inactive”.

`CC(=O)OC[C@H]1O[C@@H](n2ncc(=O)[nH]c2=O)[C@H](OC(C)=O)[C@@H]1OC(C)=O`: the Potency was 0.841 µM (active).

On to `O=[N+]([O-])c1ccc2[nH]ncc2c1`, for which the Potency entry is “inactive”.

Turning to `CCCCC(CC)COC(=O)COc1ccc(Cl)cc1Cl` (stereo not given), the Potency entry is “inactive”.

In the case of `C[C@H]1C[C@H]2[C@@H]3CCC4=CC(=O)C=C[C@]4(C)[C@@]3(Cl)[C@@H](O)C[C@]2(C)[C@@]1(O)C(=O)CO`, the Potency entry is “inactive”.

In the case of `NCC(=O)CCC(=O)O`, the Potency entry is “inactive”.

For `O=C(O)CC(=O)C(=O)O`, the Potency result was “inactive”.

Take `O=C(NCCO[N+](=O)[O-])c1cccnc1`: the Potency result is “inactive”.

As for `O=[N+]([O-])c1cccc(S(=O)(=O)O)c1`, the Potency result is “inactive”.

Turning to `Nc1ccc(S(=O)(=O)Nc2ccccc2)cc1`, the Potency entry was “inactive”.

With `CCCCCCCC/C=C\CCCCCCCC(=O)OCC`, the Potency result is “inactive”.

Take `CCC(CC)Nc1ccc(C)c(C)c1`: the Potency entry was “inactive”.

Turning to `NC(=O)C(c1ccccc1)(c1ccccc1)[C@@H]1CCN(CCc2ccc3c(c2)CCO3)C1`, the Potency entry is “inactive”.
